Experimental findings from ChEMBL document CHEMBL1961873, “Compounds: GSK PKIS; Assays: Nanosyn kinase panel” (2012) are described below.

“And” between values parts separate entries of the source, which are not always exact repeats. Identical values can stand only once.

Chain of BDNF/NT-3 growth factors receptor (Homo sapiens) (Q16620 32-822 limits assumed): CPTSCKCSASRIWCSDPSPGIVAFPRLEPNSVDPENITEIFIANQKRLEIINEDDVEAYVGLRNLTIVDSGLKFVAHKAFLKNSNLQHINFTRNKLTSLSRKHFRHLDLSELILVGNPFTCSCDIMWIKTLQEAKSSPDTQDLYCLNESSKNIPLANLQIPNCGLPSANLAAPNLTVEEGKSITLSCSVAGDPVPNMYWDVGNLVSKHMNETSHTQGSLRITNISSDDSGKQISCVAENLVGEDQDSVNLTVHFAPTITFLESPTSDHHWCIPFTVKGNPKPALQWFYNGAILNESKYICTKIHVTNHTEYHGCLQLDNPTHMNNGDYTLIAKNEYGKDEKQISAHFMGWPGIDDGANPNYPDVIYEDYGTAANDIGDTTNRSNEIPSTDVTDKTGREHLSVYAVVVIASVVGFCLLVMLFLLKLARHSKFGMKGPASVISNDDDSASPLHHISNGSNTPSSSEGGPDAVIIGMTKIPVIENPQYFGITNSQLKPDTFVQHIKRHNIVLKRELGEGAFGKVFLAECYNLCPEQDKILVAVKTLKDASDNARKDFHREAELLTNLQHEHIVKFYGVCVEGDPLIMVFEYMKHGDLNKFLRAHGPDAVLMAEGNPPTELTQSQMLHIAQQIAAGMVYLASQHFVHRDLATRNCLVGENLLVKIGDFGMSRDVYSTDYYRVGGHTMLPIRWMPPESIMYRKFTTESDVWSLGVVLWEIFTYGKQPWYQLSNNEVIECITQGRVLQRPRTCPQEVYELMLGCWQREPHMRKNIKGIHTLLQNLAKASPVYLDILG

The first assay concerns the target BDNF/NT-3 growth factors receptor (Homo sapiens) (UniProt Q16620). The note with it: at 1 µM.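 Further: values are the mean percent inhibition of TRKB kinase.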
As for `NS(=O)(=O)c1ccc(N/N=C2\C(=O)Nc3cccc(CCc4ccncc4)c32)cc1`, the inhibition worked out at 45.4%.
With `COC(=O)Nc1nc2ccc(Oc3ccc(NC(=O)Nc4cc(C(F)(F)F)ccc4F)cc3)cc2s1`, the inhibition came to 61%.
Turning to `CCn1c(-c2nonc2N)nc2cncc(C(=O)NCCNC)c21`, the inhibition was 5.31%.
Consider `Cc1cc(O)cc(C)c1/C=C/c1cncc(C(=O)OC(C)(C)C)c1`, for which the inhibition came out at 5.2%.
Regarding `CS(=O)(=O)CCNCc1ccc(-c2ccc3ncnc(Nc4ccc(OCc5cccc(C(F)(F)F)c5)cc4)c3c2)o1`, the inhibition amounted to 17.5%.
For the molecule `COC(=O)Nc1nc2cc(Oc3ccc(NC(=O)Nc4ccccc4)cc3)ccc2[nH]1`, the inhibition amounted to 3.06%.
On to `O=C1Nc2ccccc2/C1=C1\CCc2cc(O)ccc21`, for which the inhibition was 78%.
On the same count and under the same terms, the figure for `CC1(C)CC(n2cnc(-c3ccc(F)cc3)c2-c2ccnc(N)n2)CC(C)(C)N1` is 2.03%; for `COc1ccc(-c2nn3ncccc3c2-c2ccnc(Nc3ccc(F)c(F)c3)n2)cc1` it is 8.32%; for `CCS(=O)(=O)c1ccc(OC)c(Nc2ncc(-c3cccc(C(C)=O)c3)o2)c1` it is 20.5%.
Still for that read-out and setting: the figure for `COc1cc(Nc2ncc(-c3ccccc3)o2)cc(OC)c1` is 35.2%.
In the case of `c1cnn2ncc(-c3ccnc(NCCCN4CCOCC4)n3)c2c1`, the inhibition worked out at 1.35%.
The same measure, in the same setting: the value for `Cc1c2ccc(N(C)c3ccnc(Nc4cccc(S(N)(=O)=O)c4)n3)cc2nn1C` was 9.82%; that for `CS(=O)(=O)Nc1ccc(-c2cc(-c3ccccc3)cc(C(N)=O)c2N)cc1` was 2.61%; that for `O=C(O[C@H]1CN[C@H](C#Cc2cc3ncnc(Nc4ccc5c(cnn5Cc5ccccc5)c4)c3s2)C1)N1CCOCC1` was -0.38%.
Still for that read-out and setting: the figure for `Nc1nonc1-c1nc2cnccc2n1C1CC1` is 3.17% and -0.36%; for `CS(=O)(=O)CCNCc1ccc(-c2ccc3ncnc(Nc4ccc(OCc5ccccc5)cc4)c3c2)o1` it is 4.99%; for `NS(=O)(=O)c1ccc(N/N=C2\C(=O)Nc3ccc(C(=O)NCc4ccncc4)cc32)cc1` it is 60%.
For the molecule `COc1cc(N2CCN(C(C)C)CC2)ccc1Nc1nc(Nc2cccc(F)c2C(=O)O)c2cc[nH]c2n1`, the inhibition is 6.6%.
For `CC1=C(C(=O)Nc2ccc3[nH]nc(C)c3c2)C(c2ccc(C(F)(F)F)cc2)CC(=O)N1` (configuration not stated), the inhibition came to 3.58%.
For the molecule `O=C(O[C@H]1CN[C@H](C#Cc2cc3ncnc(Nc4ccc(OCc5cccc(F)c5)c(Cl)c4)c3s2)C1)N1CCOCC1`, the inhibition was found to be 5.79%.
Turning to `COc1cccc(Nc2nccc(-c3cnn4ncccc34)n2)c1`, the inhibition amounted to 34.1%.
On to `CNC(=O)c1sc(-n2cnc3cc(OC)c(OC)cc32)cc1OCc1ccccc1C(F)(F)F`, for which the inhibition came to 4.02%.
Turning to `COc1cc2c(cc1Nc1nc(Nc3cccc(F)c3C(N)=O)c3cc[nH]c3n1)N(C(=O)CN1CCN(C(C)C)CC1)CC2`, the inhibition is 0.84%.
For `Fc1ccc(Nc2nccc(-c3c(-c4ccc(C(F)(F)F)cc4)nn4ncccc34)n2)cc1F`, the inhibition stood at 2.56%.
Turning to `Cn1c(-c2nonc2N)nc2cnccc21`, the inhibition was 0.53%.
In the case of `CS(=O)(=O)Nc1ccc(-c2ccc3c(NC(=O)C4CC4)n[nH]c3c2)cc1`, the inhibition was 5.91%.
Turning to `COc1cccc(-n2ncc3c(N/N=C/c4ccc(C(=O)NCCN(C)C)cc4)ncnc32)c1`, the inhibition was determined as 26.5%.
On to `COc1cc(N2CCN(C(C)C)CC2)ccc1Nc1nc(Nc2cccc3ncccc23)c2cc[nH]c2n1`, for which the inhibition came out at 0.22%.
The same measure, in the same setting: the figure for `CCCNc1cccc(-n2ncc3c(N/N=C/c4ccncc4)ncnc32)c1` is 33.9%.
For the molecule `NC(=O)c1ccc2c(-c3ccnc(NCCCO)n3)c(-c3ccc(F)cc3)nn2c1`, the inhibition was found to be 2.83%.

For another assay, the target named is NT-3 growth factor receptor (Homo sapiens) (UniProt Q16288). The following applies: at 0.1 µM.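 Further: mean percent inhibition of TRKC, reported within the GSK PKIS dataset.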
Chain of NT-3 growth factor receptor (Homo sapiens) (Q16288 32-839 limits assumed): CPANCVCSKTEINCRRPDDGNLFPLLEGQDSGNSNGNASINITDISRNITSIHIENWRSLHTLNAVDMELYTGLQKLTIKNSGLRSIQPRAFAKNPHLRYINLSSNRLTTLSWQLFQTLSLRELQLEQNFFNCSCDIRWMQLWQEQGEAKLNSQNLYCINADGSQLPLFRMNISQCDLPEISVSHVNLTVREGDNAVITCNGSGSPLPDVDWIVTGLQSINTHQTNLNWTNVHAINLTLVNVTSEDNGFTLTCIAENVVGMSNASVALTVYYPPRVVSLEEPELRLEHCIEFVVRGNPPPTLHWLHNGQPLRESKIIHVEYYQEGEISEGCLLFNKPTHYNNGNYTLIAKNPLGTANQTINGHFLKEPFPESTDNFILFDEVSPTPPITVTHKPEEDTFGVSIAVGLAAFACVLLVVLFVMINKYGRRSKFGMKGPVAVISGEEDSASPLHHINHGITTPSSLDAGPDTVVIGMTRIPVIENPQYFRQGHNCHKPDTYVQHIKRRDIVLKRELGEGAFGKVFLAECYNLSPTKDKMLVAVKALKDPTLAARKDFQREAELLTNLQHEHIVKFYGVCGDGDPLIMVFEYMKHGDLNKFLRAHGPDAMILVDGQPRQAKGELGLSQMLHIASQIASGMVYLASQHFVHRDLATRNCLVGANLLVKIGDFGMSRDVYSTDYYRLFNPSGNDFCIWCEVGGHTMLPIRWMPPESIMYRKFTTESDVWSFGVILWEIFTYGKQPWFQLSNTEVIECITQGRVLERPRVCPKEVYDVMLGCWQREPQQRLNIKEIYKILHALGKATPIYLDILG
For the molecule `NS(=O)(=O)c1ccc(N/N=C2\C(=O)Nc3cccc(CCc4ccncc4)c32)cc1`, the inhibition is 17.3%.
Turning to `COC(=O)Nc1nc2ccc(Oc3ccc(NC(=O)Nc4cc(C(F)(F)F)ccc4F)cc3)cc2s1`, the inhibition was found to be 25.7%.
For `CCn1c(-c2nonc2N)nc2cncc(C(=O)NCCNC)c21`, the inhibition amounted to 3.96%.
For the molecule `Cc1cc(O)cc(C)c1/C=C/c1cncc(C(=O)OC(C)(C)C)c1`, the inhibition was 2.87%.
As for `CS(=O)(=O)CCNCc1ccc(-c2ccc3ncnc(Nc4ccc(OCc5cccc(C(F)(F)F)c5)cc4)c3c2)o1`, the inhibition is 3%.
Consider `COC(=O)Nc1nc2cc(Oc3ccc(NC(=O)Nc4ccccc4)cc3)ccc2[nH]1`, for which the inhibition is 4.04%.
`O=C1Nc2ccccc2/C1=C1\CCc2cc(O)ccc21`: the inhibition was 28%.
With `CC1(C)CC(n2cnc(-c3ccc(F)cc3)c2-c2ccnc(N)n2)CC(C)(C)N1`, the inhibition amounted to 0.21%.
Regarding `COc1ccc(-c2nn3ncccc3c2-c2ccnc(Nc3ccc(F)c(F)c3)n2)cc1`, the inhibition stood at 2.73%.
On to `CCS(=O)(=O)c1ccc(OC)c(Nc2ncc(-c3cccc(C(C)=O)c3)o2)c1`, for which the inhibition was 4.38%.
For `COc1cc(Nc2ncc(-c3ccccc3)o2)cc(OC)c1`, the inhibition amounted to 6.57%.
Regarding `c1cnn2ncc(-c3ccnc(NCCCN4CCOCC4)n3)c2c1`, the inhibition stood at 3.48%.
In the case of `Cc1c2ccc(N(C)c3ccnc(Nc4cccc(S(N)(=O)=O)c4)n3)cc2nn1C`, the inhibition was 4.05%.
With `CS(=O)(=O)Nc1ccc(-c2cc(-c3ccccc3)cc(C(N)=O)c2N)cc1`, the inhibition is 1.09%.
For `O=C(O[C@H]1CN[C@H](C#Cc2cc3ncnc(Nc4ccc5c(cnn5Cc5ccccc5)c4)c3s2)C1)N1CCOCC1`, the inhibition is -0.59%.
Turning to `Nc1nonc1-c1nc2cnccc2n1C1CC1`, the inhibition is 2.17% and 1.89%.
Turning to `CS(=O)(=O)CCNCc1ccc(-c2ccc3ncnc(Nc4ccc(OCc5ccccc5)cc4)c3c2)o1`, the inhibition amounted to 3.88%.
Turning to `NS(=O)(=O)c1ccc(N/N=C2\C(=O)Nc3ccc(C(=O)NCc4ccncc4)cc32)cc1`, the inhibition came out at 19.2%.
For the molecule `COc1cc(N2CCN(C(C)C)CC2)ccc1Nc1nc(Nc2cccc(F)c2C(=O)O)c2cc[nH]c2n1`, the inhibition came to 2.64%.
With `CC1=C(C(=O)Nc2ccc3[nH]nc(C)c3c2)C(c2ccc(C(F)(F)F)cc2)CC(=O)N1` (configuration not stated), the inhibition was found to be 2.43%.
As for `O=C(O[C@H]1CN[C@H](C#Cc2cc3ncnc(Nc4ccc(OCc5cccc(F)c5)c(Cl)c4)c3s2)C1)N1CCOCC1`, the inhibition turned out to be 2.99%.
Consider `COc1cccc(Nc2nccc(-c3cnn4ncccc34)n2)c1`, for which the inhibition came out at 7.22%.
Take `CNC(=O)c1sc(-n2cnc3cc(OC)c(OC)cc32)cc1OCc1ccccc1C(F)(F)F`: the inhibition was 3.06%.
As for `COc1cc2c(cc1Nc1nc(Nc3cccc(F)c3C(N)=O)c3cc[nH]c3n1)N(C(=O)CN1CCN(C(C)C)CC1)CC2`, the inhibition was -1.97%.
On to `Fc1ccc(Nc2nccc(-c3c(-c4ccc(C(F)(F)F)cc4)nn4ncccc34)n2)cc1F`, for which the inhibition was 3.55%.
Still for that read-out and setting: the value for `Cn1c(-c2nonc2N)nc2cnccc21` was 2%; that for `CS(=O)(=O)Nc1ccc(-c2ccc3c(NC(=O)C4CC4)n[nH]c3c2)cc1` was 2.1%; that for `COc1cccc(-n2ncc3c(N/N=C/c4ccc(C(=O)NCCN(C)C)cc4)ncnc32)c1` was 3.96%.
For `COc1cc(N2CCN(C(C)C)CC2)ccc1Nc1nc(Nc2cccc3ncccc23)c2cc[nH]c2n1`, the inhibition is 0.87%.
For `CCCNc1cccc(-n2ncc3c(N/N=C/c4ccncc4)ncnc32)c1`, the inhibition is 4.23%.
`NC(=O)c1ccc2c(-c3ccnc(NCCCO)n3)c(-c3ccc(F)cc3)nn2c1`: the inhibition amounted to 3.99%.
